Hits are enriched below; roughly 0.13% of the tested compounds scored in any of these assays.
IL2 activator – activators of IL-2; IL-2 activation reporter assay, cell-based qHTS; stimulated with anti-CD3/CD4/CD28 beads; in transgenic mouse T cells; activation, % (series mostly up to about 46 µM); 0.065% of 360,000 active; in the data active = activation above about 50%
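Readout: EGFP and DsRed signals by fluorescent plate cytometry. Unstimulated transgenic mouse T cells received compound 60 min before antibody-bead stimulation, then incubated 18 h at 37 degrees C.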
GLA inh pH 4.5 – inhibitors of human alpha-galactosidase A at pH 4.5. activity change, negative = inhibition, % at 105 µM. AID 1467. purified enzyme, 4-MU-alpha-Gal fluorescence, pH 4.5. P06280. 230,000 tested, under 10 active
aGal spleen mod – inhibits or activates alpha-galactosidase in human spleen homogenate | P06280 | human spleen homogenate, 4MU-alpha-Gal fluorescence, 40 min | Potency, µM (series often up to 80 µM), most hits filed as inhibitors | 0.008% of 240,000 active | AID 2107
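Spleen homogenate 1 ug + cpd (titration) + 4-MU-alpha-D-galactopyranoside 1 mM; 37C 40 min; 50 mM citrate/phosphate pH 5.0, 0.01% Tween-20; stop pH 10; fluorescence 365/440; AC50 via Hill.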
a7 integrin act – integrin-mediated muscular dystrophy alleviation activation. alpha7betagal myoblasts, beta-gal FDG fluorescence, 48 h. Potency, µM (top dose mostly 38.3 µM), actives largely listed as activators. 0.064% of 350,000 active; also: nearly all actives have a fitted effect of over 60% in size
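Alpha7betagal+/- myoblasts (passage 13) were plated 16-24 hr, then exposed to compounds (1:260 dilution of DMSO stock) for 48 hours at 37C. After MPER lysis, β-galactosidase reporter activity was read as FDG fluorescence (ex 480/em 540) after 30 minutes.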
Of the large screens only hits and unclear results are named; the others gave an inactive call. Unless noted, calls follow the shape of the dose curve; as a rule, active = well fitted curve in the direction sought with a large enough effect; inconclusive = small, poorly fitted or top-dose-only effect, or another doubt; inactive = no such curve, though single readings can be large; an effect the other way counts as inactive or inconclusive.

CN(C)c1ccc(N=Cc2c(O)n(CCC3=CCCCC3)c(=O)[nH]c2=O)cc1	IL2 activator 206
O=C(CCn1nc(-c2ccc(Cl)cc2)ccc1=O)N1CCC2(CC1)OCCO2	none
O=C1C(Cl)=C(Cl)C(=O)C(Cl)=C1Cl	none (no result: IL2 activator, a7 integrin act)
NC1CCCC[C@H]1N (some centres undefined)	none (no result: IL2 activator, GLA inh pH 4.5, a7 integrin act)
CCc1nc2ccc(N3CCN(C)CC3)cc2nc1CC	none
ClC1=C(Cl)C(Cl)(C2(Cl)C(Cl)=C(Cl)C(Cl)=C2Cl)C(Cl)=C1Cl	none (no result: IL2 activator, GLA inh pH 4.5, a7 integrin act)
O=C1SC(Cc2ccccc2)C(=O)N1c1ccccc1 (centres undefined)	a7 integrin act 7.9µM
CN1CCN(c2ccc3nccnc3c2)CC1	aGal spleen mod 35µM
O=C(Cn1nc(-c2ccc(Cl)cc2)ccc1=O)N1CCC2(CC1)OCCO2	a7 integrin act 11µM
COc1ccc(OC)c(N=Cc2c(O)n(Cc3ccccc3)c(=S)[nH]c2=O)c1	IL2 activator 80
